Among the data in PubChem BioAssay (NCI) are growth values, retold here.

Structures are written as SMILES. This is part of a sample that, as a whole, favours compounds with a hit. Of some 83,000 tested, about 20% had one in any assay.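 The test compound was applied at a single concentration to cells in 96-well plates for 48 hours, and percent growth was recorded.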 Calls of active or inactive are those of the source. How the source made its calls: active means growth percent below 10; inactive means the rest.

The subject of the assay is ACHN renal. Kind of assay: NCI-60 one-dose screen, 48 h (100 = growth as untreated, 0 = no growth, -100 = all killed). The conditions noted are these: 10 µM unless noted.
`COCCOc1ccc2ncc(C#Cc3cncc(C(=O)Nc4ccc(CN5CCN(C)CC5)c(C(F)(F)F)c4)c3)n2n1`: the growth is 4.87% (active). As to `CCOC(=O)c1c(N)c(C#N)cn1Cc1ccc(Cl)cc1Cl`, the growth was 87.4% (inactive).

Take `Cc1ccc(Nc2nc(SC(C)C)nc(-c3ccccc3)c2C#N)cc1`: the growth was 88.4% (inactive). `O=C(CSc1nc2ccccc2c(=O)n1-c1ccc(Cl)c(Cl)c1)Nc1ccc(S(=O)(=O)Nc2ccc(Cl)nn2)cc1`: the growth was 95.3% (inactive). As for `N#Cc1cnc2ccc(-c3cnc4n[nH]nc4c3)cc2c1N1CCc2cc(F)c(Cl)cc21`, the growth is 13.6% (inactive). As to `CNC(=O)Nc1ccc(Nc2cc(-c3ccc(-n4cccn4)cc3)[nH]n2)c(C)c1`, the growth is 109% (inactive). `CN1CCN(Cc2ccc(NC(=O)c3cncc(C#Cc4cnc5ccc(N)nn45)c3)cc2C(F)(F)F)CC1`: the growth is 27.7% (inactive).

In the case of `Cc1cc(=O)oc2cc(OCCCOc3ccc(/C=C/C(=O)Nc4ccc(Br)cc4)cc3)ccc12`, the growth is 46.7% (inactive).

As for `C/C(CC1(O)C(=O)Nc2ccccc21)=N\O` (stereo not drawn), the growth was 92.5% (inactive). Turning to `Cc1ccc2c(n1)C(=O)C(Cl)=C(Nc1ccccc1C(=O)OC(C)(C)C)C2=O`, the growth was -73.6% (active).

In the case of `COc1ccc(/C=N\NC(=O)c2cnn(CC(O)c3ccccc3)c2N)cc1OCc1ccc(Cl)cc1` (stereo not drawn), the growth was 58.6% (inactive).

For the molecule `NC(N)=NS(=O)(=O)c1ccc(N=Nc2c(N)nn(-c3ccc([N+](=O)[O-])cc3[N+](=O)[O-])c2N)cc1`, the growth is 101% (inactive).

Take `COc1ccccc1Cn1cc(C#N)c(N)c1C(=O)c1ccc(Br)cc1`: the growth is 96.6% (inactive).
